This is part of a sample that, as a whole, favours compounds with a hit. Of some 83,000 tested, about 20% had one in any assay.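 The endpoint reported here, percent growth, reads 100 for growth as untreated, 0 for no net growth and -100 for all cells dead.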 The source made the active and inactive calls. Rule for the calls: active = growth percent below 10; inactive = the rest.
Columns and labels:
Experiment in all cases: NCI-60 one-dose screen, 48 h (100 = growth as untreated, 0 = no growth, -100 = all killed)
Details in all cases: 10 µM unless noted
T-47D breast = test system: T-47D breast
BT-549 breast = test system: BT-549 breast
MDA-MB-435 melanoma = test system: MDA-MB-435 melanoma
SW-620 colon = test system: SW-620 colon
MCF7 breast = test system: MCF7 breast
HCT-116 colon = test system: HCT-116 colon
HCC-2998 colon = test system: HCC-2998 colon
KM12 colon = test system: KM12 colon

Measured: growth

C/C(=N\OC(=O)Nc1ccccc1)c1ccccc1
inactive: T-47D breast 104% | BT-549 breast 99.9% | MDA-MB-435 melanoma 95.1% | SW-620 colon 98.2% | MCF7 breast 95% | HCT-116 colon 105% | HCC-2998 colon 117% | KM12 colon 107%

c1ccc(C2=Nc3ccccc3SC2)cc1
inactive: T-47D breast 100% | BT-549 breast 107% | MDA-MB-435 melanoma 105% | SW-620 colon 95.4% | MCF7 breast 86.4% | HCT-116 colon 96.7% | HCC-2998 colon 104% | KM12 colon 97.5%

C=CCOc1c(Br)cc(Br)cc1Br
inactive: T-47D breast 65.1% | BT-549 breast 67.4% | MDA-MB-435 melanoma 27.2% | SW-620 colon 76.1% | MCF7 breast 40.5% | HCT-116 colon 54.5% | HCC-2998 colon 95.1% | KM12 colon 84.8%

Cc1[nH]nc2ccc3nc(-c4ccc5[nH]ncc5c4)c4c(c3c12)CCCC4
active: MDA-MB-435 melanoma 3.38% | SW-620 colon 6.74% | HCT-116 colon 6.66%
inactive: T-47D breast 24.1% | BT-549 breast 18.5% | MCF7 breast 28% | HCC-2998 colon 45.2% | KM12 colon 12.6%

Cc1cc(-c2nnc(/C=C/c3ccc4c(c3)OCO4)o2)n[nH]1
active: MDA-MB-435 melanoma -25.4%
inactive: T-47D breast 60.9% | BT-549 breast 35.1% | SW-620 colon 25.5% | MCF7 breast 31.7% | HCT-116 colon 48.1% | HCC-2998 colon 75.8% | KM12 colon 36.1%

Cc1ccc(/C=C/C(=N/N=C(N)N)c2ccccc2)cc1
active: MDA-MB-435 melanoma -16.9%
inactive: T-47D breast 40.9% | BT-549 breast 47.7% | SW-620 colon 25.9% | MCF7 breast 11.6% | HCT-116 colon 20.1% | HCC-2998 colon 20.9% | KM12 colon 14.8%

CCN(CC)CCCC(C)N/C(c1cccc(OC)c1)=c1\c(=O)[nH]n(-c2c3ccccc3nc3ccccc23)c(=O)\c1=C(/NC(C)CCCN(CC)CC)c1cccc(OC)c1 (centres undefined)
active: T-47D breast -26.7% | BT-549 breast -5.18% | MDA-MB-435 melanoma -91.1% | SW-620 colon -21.6% | MCF7 breast -12.7% | HCT-116 colon -9.94% | HCC-2998 colon -72.7% | KM12 colon -47.4%

O=NN(CC(=O)NNc1ccccc1)CC(=O)NNc1ccccc1
inactive: T-47D breast 46.6% | BT-549 breast 103% | MDA-MB-435 melanoma 30.5% | SW-620 colon 31.1% | MCF7 breast 69.5% | HCT-116 colon 57% | HCC-2998 colon 68.9% | KM12 colon 37.9%

C=C(C)c1ccc(/C=N/NC(N)=S)cc1
inactive: T-47D breast 67.2% | BT-549 breast 99.4% | MDA-MB-435 melanoma 87% | SW-620 colon 97.9% | MCF7 breast 51.1% | HCT-116 colon 84.5% | HCC-2998 colon 110% | KM12 colon 55.4%

COc1ccc(/C=C2\CCCC3=C2N=C2SC(C)=NN2C3c2ccc(OC)c(OC)c2)cc1OC (centres undefined)
active: HCT-116 colon -28.1%
inactive: T-47D breast 48.3% | BT-549 breast 33.9% | MDA-MB-435 melanoma 11.6% | SW-620 colon 27.3% | MCF7 breast 19.3% | HCC-2998 colon 30.5% | KM12 colon 15.5%

CCCCC(CCc1ccccn1)C(=O)c1ccccc1 (centres undefined)
inactive: T-47D breast 100% | BT-549 breast 108% | MDA-MB-435 melanoma 111% | SW-620 colon 112% | MCF7 breast 105% | HCT-116 colon 109% | HCC-2998 colon 111% | KM12 colon 136%

CN(C)c1ccc(/C=N/Nc2nnc3n2N=C(c2ccc(Cl)cc2)CS3)cc1
inactive: T-47D breast 84.2% | BT-549 breast 90.3% | MDA-MB-435 melanoma 97.5% | SW-620 colon 102% | MCF7 breast 77.4% | HCT-116 colon 99% | HCC-2998 colon 106% | KM12 colon 101%

COc1c(C(=O)/C=C/c2ccc(C)o2)c(O)cc2occc12
inactive: T-47D breast 66.6% | BT-549 breast 67.5% | SW-620 colon 32.1% | MCF7 breast 38.5% | HCT-116 colon 52.8% | HCC-2998 colon 79.4% | KM12 colon 45.4%
active: MDA-MB-435 melanoma -28.3%

Cc1ccc2oc(=O)cc(-c3nc4ccc([N+](=O)[O-])cc4[nH]3)c2c1
active: HCT-116 colon 8.52%
inactive: T-47D breast 25.4% | BT-549 breast 42.4% | MDA-MB-435 melanoma 64.6% | SW-620 colon 78.1% | MCF7 breast 57.2% | HCC-2998 colon 67.2% | KM12 colon 59.7%

CC(C)(C)c1ccc(Cn2c(-c3nonc3N)nc3ccccc32)cc1
active: MDA-MB-435 melanoma 8.66%
inactive: T-47D breast 53.6% | BT-549 breast 90.2% | SW-620 colon 51.5% | MCF7 breast 35.5% | HCT-116 colon 62.6% | HCC-2998 colon 77.7% | KM12 colon 59.4%

CCOC(=O)C1=C(C)NC(SCc2nnc(-c3ccc(Cl)cc3)o2)=NC1c1ccc(Cl)cc1 (centres undefined)
inactive: T-47D breast 49.9% | BT-549 breast 75.3% | MDA-MB-435 melanoma 69.6% | SW-620 colon 85.9% | MCF7 breast 49% | HCT-116 colon 46.2% | HCC-2998 colon 79.9% | KM12 colon 69.8%

CCCCCCCCCCCC1=NC(C)(C)CN1C(C)(C)CO
active: MDA-MB-435 melanoma -25.2% | HCT-116 colon 8.08% | HCC-2998 colon -75.5% | KM12 colon -10.2%
inactive: T-47D breast 45.3% | BT-549 breast 76.6% | SW-620 colon 10.8% | MCF7 breast 24.3%

COc1ccc(C2C=C(c3ccc(Cl)cc3)N=C3SC=CN32)cc1 (centres undefined)
inactive: T-47D breast 104% | BT-549 breast 90.3% | MDA-MB-435 melanoma 107% | SW-620 colon 97.7% | MCF7 breast 96.1% | HCT-116 colon 104% | HCC-2998 colon 119% | KM12 colon 112%

CN(C)CCOc1nc2c3cccnc3cc(-c3cccc(Cl)c3)c2c2ncccc12
active: MDA-MB-435 melanoma -59.6% | SW-620 colon -44.3% | MCF7 breast -50% | HCT-116 colon -81.3% | HCC-2998 colon -79.2%
inactive: T-47D breast 20.1% | BT-549 breast 57.9% | KM12 colon 14.2%

CCCCCCCCNC(C)C(O)c1ccc(SC(C)C)cc1 (centres undefined)
active: MDA-MB-435 melanoma -40.8% | SW-620 colon -63.6% | HCT-116 colon -96.9% | HCC-2998 colon -80.4% | KM12 colon -72.1%
inactive: T-47D breast 49.6% | BT-549 breast 59.9% | MCF7 breast 54%

C=CC[C@]1(O)CC[C@H]2[C@@H]3CCc4cc(O)ccc4[C@H]3CC[C@@]21C
inactive: T-47D breast 82.5% | BT-549 breast 93.6% | MDA-MB-435 melanoma 38.9% | SW-620 colon 92% | MCF7 breast 116% | HCT-116 colon 93% | HCC-2998 colon 99.8% | KM12 colon 76.8%

CCOC(=O)c1sc2nc(-c3cc4ccccc4o3)cc(-c3ccc(Cl)cc3)c2c1N
inactive: T-47D breast 103% | BT-549 breast 148% | MDA-MB-435 melanoma 222% | SW-620 colon 96.8% | MCF7 breast 110% | HCT-116 colon 105% | HCC-2998 colon 109% | KM12 colon 99.7%

FC1(F)CCN(Cc2c[nH]c3cc(Cl)ccc23)C[C@H]1CCc1ccccc1
inactive: T-47D breast 45.2% | BT-549 breast 56% | MDA-MB-435 melanoma 59.3% | SW-620 colon 38.8% | MCF7 breast 41.2% | HCT-116 colon 22.8% | HCC-2998 colon 95.3% | KM12 colon 60.8%

COc1ccc(/C(=C\c2cc(OC)c(OC)c(OC)c2)C(=O)N2CCNCC2)cc1
inactive: T-47D breast 82.8% | BT-549 breast 104% | MDA-MB-435 melanoma 98.2% | SW-620 colon 97.6% | MCF7 breast 95.5% | HCT-116 colon 94.5% | HCC-2998 colon 104% | KM12 colon 94.2%

COc1cc2c(cc1OC)C(=O)C(Br)CC2 (centres undefined)
active: HCT-116 colon 7.03%
inactive: T-47D breast 36.3% | BT-549 breast 16.1% | MDA-MB-435 melanoma 20.2% | SW-620 colon 25.1% | MCF7 breast 40.9% | HCC-2998 colon 90.6% | KM12 colon 88.9%

COc1cc(C2CC(c3cccc(Nc4ccnc5cc(Cl)ccc45)c3)=NN2c2ccc(Cl)cc2)cc(OC)c1OC (centres undefined)
inactive: T-47D breast 30.8% | BT-549 breast 81.7% | SW-620 colon 37.3% | MCF7 breast 54.8% | HCT-116 colon 53% | HCC-2998 colon 87.3% | KM12 colon 33.9%
active: MDA-MB-435 melanoma 8.15%

CCCNC(=S)N/N=C(\C)c1ccccn1
active: MCF7 breast 6.77% | HCT-116 colon 4.71%
inactive: T-47D breast 37.2% | BT-549 breast 32.4% | MDA-MB-435 melanoma 49% | SW-620 colon 33.4% | HCC-2998 colon 44.2% | KM12 colon 32%

C/C(=N\OC(=O)Nc1cccc(Cl)c1)c1ccccc1
inactive: T-47D breast 95.9% | BT-549 breast 105% | MDA-MB-435 melanoma 93.1% | SW-620 colon 95.3% | MCF7 breast 88.1% | HCT-116 colon 103% | HCC-2998 colon 116% | KM12 colon 109%

O=C1c2ccccc2C(=O)c2c1oc1ccc3ccccc3c21
inactive: T-47D breast 23.5% | BT-549 breast 70.2% | MDA-MB-435 melanoma 91.3% | SW-620 colon 91.6% | MCF7 breast 21.8% | HCT-116 colon 62.2% | HCC-2998 colon 99% | KM12 colon 61.6%

CCC(C)C1NC(=O)c2nc(oc2-c2ccccc2)-c2csc(n2)-c2csc(n2)-c2nc(oc2C)-c2coc(n2)CNC(=O)C(C(C)CC)NC1=O (centres undefined)
active: T-47D breast -62.5% | BT-549 breast -78.4% | MDA-MB-435 melanoma -87.5% | SW-620 colon -82.6% | MCF7 breast -68.6% | HCT-116 colon -59% | HCC-2998 colon -80.1% | KM12 colon -73.9%

Cc1ccc(N2C3c4ccccc4N(S(=O)(=O)c4ccc(C)cc4)C2c2ccccc2N3S(=O)(=O)c2ccc(C)cc2)cc1
inactive: T-47D breast 93.2% | BT-549 breast 115% | MDA-MB-435 melanoma 99.9% | SW-620 colon 96.6% | MCF7 breast 88.5% | HCT-116 colon 121% | HCC-2998 colon 115% | KM12 colon 95.4%

Clc1ccc(Nc2ncnc3c2sc2ncccc23)cc1
inactive: T-47D breast 33.5% | BT-549 breast 49.1% | MDA-MB-435 melanoma 36.2% | SW-620 colon 46.6% | MCF7 breast 19.5% | HCT-116 colon 28% | HCC-2998 colon 61.9% | KM12 colon 56.2%

COc1ccc2[nH]c(O)c(/C=c3/ccc4c(c3)N=C(c3ccc(F)cc3)N=4)c2c1
active: HCT-116 colon -22.6%
inactive: T-47D breast 28.3% | BT-549 breast 26.7% | MDA-MB-435 melanoma 57.8% | SW-620 colon 41.3% | MCF7 breast 41.7% | HCC-2998 colon 104% | KM12 colon 74.9%

Reference: PubChem BioAssay (NCI)
